According to the supplement of paper PMC12067093, “Discovery and optimisation of a covalent ligand for TRIM25 and its application to targeted protein ubiquitination” (Chemical Science, 2025):
Targets with the largest changes are over-represented here; the source holds about 21,000 in all.

Compound: Cc1cc(ccc1-c1ccccc1)C(=O)N1CCCN(CC1)C(=O)CCl [compound 10]
Assay: probe-labelled cysteine peptide fold change vs DMSO (competition) (log2 fold change); higher = less target engagement (more negative = stronger competition)
Conditions: THP-1, incubation time: 4 h
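Note: competitive profiling in live THP-1 cells: cysteine peptides tagged with an iodoacetamide desthiobiotin (IA-DTB) probe, intensity after compound treatment relative to DMSO-treated cells.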

Chain of UniProt P53667 (P53667 whole entry, looked up): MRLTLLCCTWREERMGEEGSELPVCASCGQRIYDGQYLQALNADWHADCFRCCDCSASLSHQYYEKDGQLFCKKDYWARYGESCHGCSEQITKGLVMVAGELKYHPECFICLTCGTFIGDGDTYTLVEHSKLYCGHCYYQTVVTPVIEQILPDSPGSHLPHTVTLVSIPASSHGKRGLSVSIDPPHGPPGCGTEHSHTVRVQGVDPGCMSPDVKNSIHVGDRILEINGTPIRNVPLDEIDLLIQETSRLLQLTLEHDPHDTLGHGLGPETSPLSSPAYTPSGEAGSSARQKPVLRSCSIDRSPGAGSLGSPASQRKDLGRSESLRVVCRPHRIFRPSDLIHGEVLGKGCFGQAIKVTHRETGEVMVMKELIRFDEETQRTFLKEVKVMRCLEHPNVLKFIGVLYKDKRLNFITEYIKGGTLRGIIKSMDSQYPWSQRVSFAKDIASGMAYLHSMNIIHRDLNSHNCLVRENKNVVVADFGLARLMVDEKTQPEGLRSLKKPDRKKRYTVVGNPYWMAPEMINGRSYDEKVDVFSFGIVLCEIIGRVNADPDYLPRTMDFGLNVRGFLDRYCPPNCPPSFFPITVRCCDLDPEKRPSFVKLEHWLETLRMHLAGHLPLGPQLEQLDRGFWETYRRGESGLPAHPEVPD
Chain of UniProt Q9BUK6 (Q9BUK6 whole entry, looked up): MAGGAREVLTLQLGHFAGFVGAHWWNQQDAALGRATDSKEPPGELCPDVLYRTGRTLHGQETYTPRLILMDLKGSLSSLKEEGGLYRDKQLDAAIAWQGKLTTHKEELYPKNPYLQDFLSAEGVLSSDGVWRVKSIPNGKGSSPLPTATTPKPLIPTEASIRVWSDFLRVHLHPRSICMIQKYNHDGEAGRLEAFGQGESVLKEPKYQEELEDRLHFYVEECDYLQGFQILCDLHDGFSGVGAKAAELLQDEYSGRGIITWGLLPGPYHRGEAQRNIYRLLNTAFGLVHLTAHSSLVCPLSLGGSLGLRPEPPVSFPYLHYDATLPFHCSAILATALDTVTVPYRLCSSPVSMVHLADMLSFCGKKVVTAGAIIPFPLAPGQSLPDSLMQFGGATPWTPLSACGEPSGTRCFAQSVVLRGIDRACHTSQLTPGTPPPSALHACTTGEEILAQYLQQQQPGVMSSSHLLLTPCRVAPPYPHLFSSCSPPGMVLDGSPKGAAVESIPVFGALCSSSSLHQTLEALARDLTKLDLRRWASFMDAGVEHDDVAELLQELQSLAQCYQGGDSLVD
Chain of UniProt P45983 (P45983 whole entry, looked up): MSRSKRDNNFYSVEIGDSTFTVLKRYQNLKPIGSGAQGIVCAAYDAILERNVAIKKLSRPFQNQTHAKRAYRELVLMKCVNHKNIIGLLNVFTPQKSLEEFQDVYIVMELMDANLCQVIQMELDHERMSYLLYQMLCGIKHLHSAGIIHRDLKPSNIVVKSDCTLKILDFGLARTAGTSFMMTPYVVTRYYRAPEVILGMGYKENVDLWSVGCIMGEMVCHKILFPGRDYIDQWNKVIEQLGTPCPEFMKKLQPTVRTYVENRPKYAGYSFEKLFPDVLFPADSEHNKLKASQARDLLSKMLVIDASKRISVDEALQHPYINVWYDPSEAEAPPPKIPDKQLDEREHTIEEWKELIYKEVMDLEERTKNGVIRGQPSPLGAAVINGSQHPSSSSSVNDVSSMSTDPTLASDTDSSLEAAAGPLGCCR
Chain of UniProt P20645 (P20645 whole entry, looked up): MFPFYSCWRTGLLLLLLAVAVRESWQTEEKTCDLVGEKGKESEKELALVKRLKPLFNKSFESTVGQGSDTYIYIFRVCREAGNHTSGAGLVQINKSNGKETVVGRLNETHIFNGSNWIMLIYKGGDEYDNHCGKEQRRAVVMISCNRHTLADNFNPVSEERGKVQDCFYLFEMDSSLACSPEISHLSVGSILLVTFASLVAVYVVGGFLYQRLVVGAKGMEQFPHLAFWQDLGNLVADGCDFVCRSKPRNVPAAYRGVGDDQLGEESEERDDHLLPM
Chain of UniProt Q8IWA4 (Q8IWA4 whole entry): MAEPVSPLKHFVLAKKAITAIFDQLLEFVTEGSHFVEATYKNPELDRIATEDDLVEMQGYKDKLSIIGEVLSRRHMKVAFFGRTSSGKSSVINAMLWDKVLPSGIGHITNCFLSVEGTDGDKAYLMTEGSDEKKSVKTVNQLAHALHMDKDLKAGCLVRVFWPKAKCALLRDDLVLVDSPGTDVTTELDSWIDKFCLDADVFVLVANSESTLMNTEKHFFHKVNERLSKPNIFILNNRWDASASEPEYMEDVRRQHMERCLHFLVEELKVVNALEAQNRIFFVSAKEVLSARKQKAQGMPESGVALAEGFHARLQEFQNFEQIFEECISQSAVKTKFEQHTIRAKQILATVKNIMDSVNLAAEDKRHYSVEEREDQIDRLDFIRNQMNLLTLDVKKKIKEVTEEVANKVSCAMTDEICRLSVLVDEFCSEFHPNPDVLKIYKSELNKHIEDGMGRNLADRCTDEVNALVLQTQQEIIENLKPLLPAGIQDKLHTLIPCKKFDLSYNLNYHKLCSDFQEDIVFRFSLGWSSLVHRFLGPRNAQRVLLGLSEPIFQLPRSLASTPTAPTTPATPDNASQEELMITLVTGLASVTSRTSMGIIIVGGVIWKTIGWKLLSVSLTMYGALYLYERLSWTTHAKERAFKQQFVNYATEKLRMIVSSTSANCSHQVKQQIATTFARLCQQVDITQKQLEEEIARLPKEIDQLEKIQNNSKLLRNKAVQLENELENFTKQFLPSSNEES
Chain of UniProt Q9BQG0 (Q9BQG0 whole entry, looked up): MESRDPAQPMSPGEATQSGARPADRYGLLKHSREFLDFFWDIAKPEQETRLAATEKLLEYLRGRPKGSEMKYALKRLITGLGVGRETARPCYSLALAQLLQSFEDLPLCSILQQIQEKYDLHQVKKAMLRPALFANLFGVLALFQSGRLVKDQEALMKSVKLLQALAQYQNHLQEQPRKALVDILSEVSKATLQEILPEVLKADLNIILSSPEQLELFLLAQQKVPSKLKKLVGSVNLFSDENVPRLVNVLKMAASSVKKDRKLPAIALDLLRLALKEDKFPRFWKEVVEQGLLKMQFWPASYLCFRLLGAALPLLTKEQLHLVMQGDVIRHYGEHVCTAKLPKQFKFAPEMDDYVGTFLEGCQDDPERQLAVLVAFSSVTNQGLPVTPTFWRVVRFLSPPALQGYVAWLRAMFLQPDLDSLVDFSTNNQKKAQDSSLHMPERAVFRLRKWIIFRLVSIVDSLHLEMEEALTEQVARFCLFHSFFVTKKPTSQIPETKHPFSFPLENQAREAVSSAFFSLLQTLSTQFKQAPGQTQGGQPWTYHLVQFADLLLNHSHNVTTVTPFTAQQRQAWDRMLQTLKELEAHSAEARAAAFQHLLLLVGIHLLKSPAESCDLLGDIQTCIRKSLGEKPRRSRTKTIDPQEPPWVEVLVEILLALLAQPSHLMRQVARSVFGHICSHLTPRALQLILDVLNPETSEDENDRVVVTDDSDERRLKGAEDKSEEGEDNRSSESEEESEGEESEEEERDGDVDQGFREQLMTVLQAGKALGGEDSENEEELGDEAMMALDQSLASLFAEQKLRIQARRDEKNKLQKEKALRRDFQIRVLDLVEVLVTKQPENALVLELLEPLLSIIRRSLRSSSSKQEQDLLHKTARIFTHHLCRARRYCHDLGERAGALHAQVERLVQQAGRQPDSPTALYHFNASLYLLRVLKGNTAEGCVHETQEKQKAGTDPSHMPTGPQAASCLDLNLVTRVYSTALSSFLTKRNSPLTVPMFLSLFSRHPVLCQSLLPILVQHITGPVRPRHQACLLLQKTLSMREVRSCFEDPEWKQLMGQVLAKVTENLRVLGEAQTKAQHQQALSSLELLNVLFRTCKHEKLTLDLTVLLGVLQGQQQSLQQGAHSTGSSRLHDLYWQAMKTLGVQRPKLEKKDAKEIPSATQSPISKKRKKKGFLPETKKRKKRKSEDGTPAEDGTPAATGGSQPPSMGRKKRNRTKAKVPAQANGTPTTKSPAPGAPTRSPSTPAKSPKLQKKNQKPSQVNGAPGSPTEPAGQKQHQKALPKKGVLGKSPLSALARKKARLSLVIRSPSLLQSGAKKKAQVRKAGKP
Chain of UniProt Q8N1G4 (Q8N1G4 whole entry, looked up): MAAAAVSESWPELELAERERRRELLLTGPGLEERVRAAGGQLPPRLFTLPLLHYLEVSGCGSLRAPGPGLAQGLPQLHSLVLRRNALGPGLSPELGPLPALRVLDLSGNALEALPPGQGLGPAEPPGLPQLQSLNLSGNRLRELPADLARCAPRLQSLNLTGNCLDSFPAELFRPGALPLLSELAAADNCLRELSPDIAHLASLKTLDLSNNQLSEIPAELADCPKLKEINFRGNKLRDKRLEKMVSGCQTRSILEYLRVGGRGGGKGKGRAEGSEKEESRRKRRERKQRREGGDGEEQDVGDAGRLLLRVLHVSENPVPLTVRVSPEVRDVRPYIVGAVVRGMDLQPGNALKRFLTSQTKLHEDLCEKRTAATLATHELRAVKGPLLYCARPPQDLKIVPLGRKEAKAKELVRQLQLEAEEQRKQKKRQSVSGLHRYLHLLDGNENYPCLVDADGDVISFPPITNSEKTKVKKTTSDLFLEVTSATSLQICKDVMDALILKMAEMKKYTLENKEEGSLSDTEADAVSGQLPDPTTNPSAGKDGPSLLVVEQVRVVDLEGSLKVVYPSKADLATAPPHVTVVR
Chain of UniProt Q96PE7 (Q96PE7 whole entry): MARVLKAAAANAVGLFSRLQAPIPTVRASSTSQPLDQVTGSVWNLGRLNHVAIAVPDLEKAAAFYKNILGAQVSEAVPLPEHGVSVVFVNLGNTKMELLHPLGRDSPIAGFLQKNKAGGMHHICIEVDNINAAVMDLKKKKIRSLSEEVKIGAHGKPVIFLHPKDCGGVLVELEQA

| Target | probe-labelled cysteine peptide fold change (10 µM) | probe-labelled cysteine peptide fold change (50 µM) |
| --- | --- | --- |
| MFN1_Q8IWA4_513_LCSDFQEDIVFR (UniProt Q8IWA4) | -0.0991 | 0.451 |
| MCM2_P49736_223_ISDMCK (UniProt P49736) | -0.124 | -0.178 |
| MAPK8_P45983_163_SDCTLK (UniProt P45983) | -0.283 | -1.24 |
| MYBBP1A_Q9BQG0_338_HYGEHVCTAK (UniProt Q9BQG0) | 0.0441 | 0.083 |
| MSH6_P52701_687_SELALSALGGCVFYLK (UniProt P52701) | 0.05 | 0.296 |
| M6PR_P20645_145_AVVMISCNR (UniProt P20645) | -0.268 | -0.155 |
| MARS_P56192_389_CEHCAR (UniProt P56192) | -0.00939 | -0.304 |
| MSTO1_Q9BUK6_232_LHFYVEECDYLQGFQILCDLHDGFSGVGAK (UniProt Q9BUK6) | 0.444 | 1.33 |
| MYH9_P35579_671_CIIPNHEKK (UniProt P35579) | -0.188 | -1.18 |
| MAGT1_Q9H0U3_87_QCVVCK (UniProt Q9H0U3) | -0.137 | 0.464 |
| MKS1_Q9NXB0_226_KYEHVLCTLK (UniProt Q9NXB0) | -0.112 | 0.305 |
| MCEE_Q96PE7_166_DCGGVLVELEQA (UniProt Q96PE7) | -0.0643 | 0.17 |
| MTHFD1_P11586_236_GEWIKPGAIVIDCGINYVPDDKKPNGR (UniProt P11586) | -0.116 | -1.23 |
| MRC2_Q9UBG0_201_YDNQWFHGCTSTGR (UniProt Q9UBG0) | -2.14 | -2.04 |
| LRRK2_Q5S007_1187_FSCIPEAILNLPHLR (UniProt Q5S007) | -0.0375 | -0.109 |
| LIMD1_Q9UGP4_401_LSPTSLVHPVMSTLPELSCK (UniProt Q9UGP4) | -0.0884 | -0.436 |
| MARS_P56192_38_AEVLISTVGPEDCVVPFLTRPK (UniProt P56192) | -0.0722 | 0.0548 |
| MYCBP2_O75592_505_CLHACGISLFDLEK (UniProt O75592) | 0.122 | 0.236 |

| Target | probe-labelled cysteine peptide fold change (10 µM) | probe-labelled cysteine peptide fold change (50 µM) |
| --- | --- | --- |
| MYCBP2_O75592_4318_QVFKEEEEAIKVDLHEGCGR (UniProt O75592) | -0.166 | -0.439 |
| LIMK1_P53667_84_YGESCHGCSEQITK (UniProt P53667) | 0.0187 | -0.262 |
| MRC2_Q9UBG0_1234_TTSCDTK (UniProt Q9UBG0) | -0.27 | -0.499 |
| LY75_O60449-2_1697_NQCTDHGADMISIHNEEENAFILDTLK (UniProt O60449) | -0.0829 | 0.022 |
| LUC7L3_O95232_40+43_YYLCGFCPAELFTNTR (UniProt O95232) | 0.232 | -0.733 |
| MKI67_P46013_643_SQHDILQMICSK (UniProt P46013) | -0.612 | -2.28 |
| MYCBP2_O75592_3263_QAHPGCGR (UniProt O75592) | 0.0855 | 0.00399 |
| MADD_Q8WXG6_1489_LINMTYCPK (UniProt Q8WXG6) | -0.139 | -1.56 |
| MYH9_P35579_988_KLEEEQIILEDQNCK (UniProt P35579) | -0.0561 | -0.0225 |
| MPI_P34949_289_GDCVECMACSDNTVR (UniProt P34949) | 0.0622 | -0.0489 |
| MYCBP2_O75592_3241_DTICELCGESHPYPVTYHMR (UniProt O75592) | -0.0846 | -0.18 |
| MRPL44_Q9H9J2_96_TAFVNSCYIK (UniProt Q9H9J2) | -0.0364 | -0.21 |
| MRPS18A_Q9NVS2_186_DNVCYSR (UniProt Q9NVS2) | -0.0735 | -0.099 |
| LRRC47_Q8N1G4_367_LHEDLCEK (UniProt Q8N1G4) | -0.211 | -0.0285 |
| MYCBP2_O75592_3392_MPCLYLQTLAR (UniProt O75592) | -0.0844 | -0.345 |
| MTMR14_Q8NCE2_131_FVCPVILFK (UniProt Q8NCE2) | -0.00849 | -0.0865 |
| MRPL37_Q9BZE1_104_DQACYIFHHR (UniProt Q9BZE1) | 0.0327 | -0.253 |
| MTCH2_Q9Y6C9_49_QVCQLPGLFSYAQHIASIDGR (UniProt Q9Y6C9) | -0.0446 | 0.0916 |
